Source: PubChem (National Center for Advancing Translational Sciences (NCATS))
HP1b chromo inh: HTS for Inhibitors of HP1-beta Chromodomain Interactions with Methylated Histone Tails. Chromobox protein homolog 1 (Homo sapiens), P83916. AlphaScreen HP1-beta / biotin-H3K9me3 peptide binding. Potency, µM (series often up to 114 µM), inactives show at the highest dose activity change, negative = inhibition, most hits filed as inhibitors. actives 0.56% (n = 390,000); note: potency is the fitted concentration of half-maximal effect; nearly all actives have a fitted effect of over 70% in size
Target sequence (P83916 whole entry, looked up): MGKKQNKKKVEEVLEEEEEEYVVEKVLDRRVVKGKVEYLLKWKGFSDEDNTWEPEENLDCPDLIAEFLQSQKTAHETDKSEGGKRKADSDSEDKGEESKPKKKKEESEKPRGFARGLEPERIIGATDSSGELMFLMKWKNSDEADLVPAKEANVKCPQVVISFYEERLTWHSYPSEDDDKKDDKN
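Compound inhibition of the preformed complex between 50 nM HP1-beta and 50 nM biotinylated H3K9me3 peptide was read by AlphaScreen. Buffer was PBS pH 7.4 with 0.01% Tween-20. Incubations ran 30 min at room temperature, with 10 ug/mL donor/acceptor beads.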
Six1-Eya2 blk: qHTS Assay for Inhibitors of the Six1/Eya2 Interaction. activity change, % (concentration not given with the values). Homeobox protein SIX1 (Homo sapiens) + Protein phosphatase EYA2 (Homo sapiens), …. AlphaScreen GST-Six1/His-Eya2 binding, biochemical; active compounds read low. actives 0.56% (n = 360,000); in the data active = activity change below about -65%; inconclusive = mostly about -30% to -63%; note: % is set by controls: 0 for no effect and ±100 for the full control effect
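AlphaScreen luminescence read after one hour at 37 °C in darkness. Pin-transferred compounds met GST-Six1 and His-Eya2 protein (5X stock 250 nM/500 nM) plus glutathione donor and Ni-chelate acceptor beads (5X, 50 ug/mL).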
BAZ2B inh: qHTS Assay for Inhibitors of BAZ2B. Bromodomain adjacent to zinc finger domain protein 2B (Homo sapiens), Q9UIF8. AlphaScreen BAZ2B-H3K14Ac peptide displacement. Potency, µM (highest dose often 114 µM), inactives show top-dose activity change, negative = inhibition, actives largely listed as inhibitors. actives 4.4% (n = 360,000). AID 504333, 2011; note: potency is the fitted concentration of half-maximal effect; % is set by controls: 0 for no effect and ±100 for the full control effect; nearly all actives have a fitted effect of over 60% in size
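AlphaScreen luminescence quantifies BAZ2B engagement of H3K14Ac peptide; the protein and biotinylated peptide are both at 50 nM final, buffer PBS pH 7.4 with 0.01% Tween-20, all steps at room temperature.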
G9a inh: qHTS Assay for Inhibitors of Histone Lysine Methyltransferase G9a; Histone-lysine N-methyltransferase EHMT2 (Homo sapiens), Q96KQ7; G9a H3K9 monomethylation, AlphaScreen, 2 h; Potency, µM (top dose mostly 102 µM), without a hit: top-dose activity, negative = inhibition, hits mostly inhibitors; actives 8.8% (n = 350,000); note: potency is the fitted concentration of half-maximal effect; % is set by controls: 0 for no effect and ±100 for the full control effect; nearly all actives have a fitted effect of over 75% in size
Target sequence (Q96KQ7 913-1193 limits assumed): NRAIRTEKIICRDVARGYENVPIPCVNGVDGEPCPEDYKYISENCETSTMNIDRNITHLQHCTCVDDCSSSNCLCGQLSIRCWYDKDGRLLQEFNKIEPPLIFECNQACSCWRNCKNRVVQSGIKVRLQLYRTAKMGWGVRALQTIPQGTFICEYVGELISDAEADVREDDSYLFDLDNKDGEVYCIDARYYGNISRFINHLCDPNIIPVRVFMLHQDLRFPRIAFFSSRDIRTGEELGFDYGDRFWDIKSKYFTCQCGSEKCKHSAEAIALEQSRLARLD
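AlphaScreen detection with an anti-monomethyl H3K9 antibody quantified product after a 2 h room-temperature reaction containing 500 nM biotinylated H3K9 peptide, 20 µM SAM and 20 nM enzyme, which had been preincubated 15 min with compound.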
JMJD2A Tudor inh: qHTS Assay for Inhibitors of JMJD2A-Tudor Domain | AID 504339, 2011 | Potency, µM (highest dose often 114 µM), for the others: at the top dose activity change, negative = inhibition, actives largely listed as inhibitors | Lysine-specific demethylase 4A (Homo sapiens), O75164 | actives 4.4% (n = 390,000) | AlphaScreen JMJD2A-Tudor / H3K4me3 peptide binding; note: potency is the fitted concentration of half-maximal effect; % is set by controls: 0 for no effect and ±100 for the full control effect; nearly all actives have a fitted effect of over 50% in size
CtBP-E1A blk: qHTS Assay for Inhibitors of the CtBP/E1A Interaction. AlphaScreen GST-E1A/His-CtBP binding, 1536-well; active compounds read low. CtBP / adenovirus E1A interaction (AlphaScreen). actives 0.49% (n = 340,000). activity change, % (test concentration not listed); in the data active = activity change below about -65%; inconclusive = mostly about -30% to -63%; note: % is set by controls: 0 for no effect and ±100 for the full control effect
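Homogeneous bead-based format: GST-tagged E1A captured on glutathione donor beads, His-tagged CtBP on nickel acceptor beads; compounds precede bead addition by 2 h at 37 °C.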
An asterisk follows results filed as active; ! = not confirmed by another sample; [ ] = another dose, or the depositor's remark. An excerpt weighted towards active compounds, which were near 10% of everything screened. Unless noted, calls come from the whole dose curve; as a rule, active = well fitted inhibition curve with a large enough effect; inconclusive = small, poorly fitted or top-dose-only effect; inactive = no such curve, though single readings can be large or run the other way.

How did COc1ccccc1CNS(=O)(=O)c1ccc(-n2cnnn2)c(OC)c1 do in these assays?
HP1b chromo inh: -17%; Six1-Eya2 blk: 3; BAZ2B inh: -18%; G9a inh: 28µM*; JMJD2A Tudor inh: -10%; CtBP-E1A blk: 0

Results for COc1ccc2c(c1)NC(c1cc(Cl)cc(Cl)c1O)c1cccn1-2 (centres undefined) ?
HP1b chromo inh: 26%; Six1-Eya2 blk: -15; BAZ2B inh: -10%; G9a inh: inconclusive; JMJD2A Tudor inh: -16%; CtBP-E1A blk: -11

What do the screens show for `Oc1c(C(c2ccc(Cl)cc2Cl)N2CCOCC2)sc2nc(-c3ccco3)nn12` (centres undefined)?
HP1b chromo inh: 10%; BAZ2B inh: inconclusive; G9a inh: -30%[59 µM]; JMJD2A Tudor inh: -19%

How did CCCCNc1cc(Cl)nc(N)n1 do in these assays?
HP1b chromo inh: 42%; Six1-Eya2 blk: -5; BAZ2B inh: -1%; G9a inh: -3%; JMJD2A Tudor inh: 3%; CtBP-E1A blk: 5

Results for N#Cc1nc(Cc2cccc3ccccc23)oc1NCCN1CCOCC1 ?
HP1b chromo inh: -16%; Six1-Eya2 blk: -8; BAZ2B inh: -37%; G9a inh: -6%[59 µM]; JMJD2A Tudor inh: -35%; CtBP-E1A blk: -11

Results for COc1ccc(Nc2cc(C(=O)NCCCN(C)C3CCCCC3)c3ccccc3n2)c(OC)c1 ?
HP1b chromo inh: inconclusive; G9a inh: inconclusive; JMJD2A Tudor inh: 20µM*

How did COc1cc(C2(C)SCCCS2)cc(OC)c1OC do in these assays?
Six1-Eya2 blk: -24; CtBP-E1A blk: -10

What do the screens show for `Cc1ccc(Nc2nc(N)nc(N)c2S(=O)(=O)c2ccccc2)cc1`?
HP1b chromo inh: 9%; BAZ2B inh: -29%; G9a inh: -18%[59 µM]; JMJD2A Tudor inh: -23%

What do the screens show for `CCCCNC(=O)C1(C)CCCCN1CC(=O)c1ccc(OC)cc1` (centres undefined)?
Six1-Eya2 blk: 9; CtBP-E1A blk: -10

How did COc1ccc(/C=N/NC(=O)CCn2cnc3ccccc32)cc1 do in these assays?
HP1b chromo inh: 37%; Six1-Eya2 blk: -2; BAZ2B inh: -18%; G9a inh: 9%; JMJD2A Tudor inh: -6%; CtBP-E1A blk: 1

What do the screens show for `COc1ccc(CCC(=O)OCC(=O)Nc2sccc2C(N)=O)cc1`?
HP1b chromo inh: 20%; Six1-Eya2 blk: -2; BAZ2B inh: -11%; G9a inh: 12%[12.7 µM]; JMJD2A Tudor inh: -21%; CtBP-E1A blk: -9

What do the screens show for `CC(=O)Nc1ccc(N=C(C2=C(O)c3ccccc3C2=O)c2ccccc2)cc1`?
HP1b chromo inh: inconclusive; Six1-Eya2 blk: 1; BAZ2B inh: 40µM*; G9a inh: 40µM*; JMJD2A Tudor inh: 56µM*

How did COC(=O)c1ccc(C2C(C(=O)c3ccco3)=C(O)C(=O)N2CC2CCCO2)cc1 (centres undefined) do in these assays?
HP1b chromo inh: 31%; Six1-Eya2 blk: 2; BAZ2B inh: -24%; G9a inh: 45µM*; JMJD2A Tudor inh: 18%; CtBP-E1A blk: -11

What do the screens show for `COc1cc(S(=O)(=O)NCc2ccccc2Cl)ccc1-n1cnnn1`?
HP1b chromo inh: 32%; Six1-Eya2 blk: -14; BAZ2B inh: inconclusive; G9a inh: 13µM*; JMJD2A Tudor inh: 7%; CtBP-E1A blk: -1

Results for CCCCCCN1C[C@@H](n2cc(C3CC3)nn2)[C@H](O)C[C@@H]1c1ccc(Cl)cc1 ?
Six1-Eya2 blk: -4; CtBP-E1A blk: 1

Results for Cc1ccc(C)c(-n2c(-c3cccnc3)n[nH]c2=S)c1 ?
HP1b chromo inh: 8%; Six1-Eya2 blk: 3; BAZ2B inh: inconclusive; G9a inh: 32µM*; JMJD2A Tudor inh: 22µM*; CtBP-E1A blk: 6

How did CC(C)(C)c1cc(Cl)ccc1OCCn1ccnc1 do in these assays?
HP1b chromo inh: inconclusive; Six1-Eya2 blk: -5; BAZ2B inh: 40µM*; JMJD2A Tudor inh: 5µM*; CtBP-E1A blk: -21

What do the screens show for `CCNC(=O)C1CCCN(C(=O)c2ccc(C(F)(F)F)cc2)CC1` (centres undefined)?
Six1-Eya2 blk: 5; CtBP-E1A blk: -1

Results for OCCCN1CCN(CCCOc2ccccc2-c2ccccc2)CC1 ?
HP1b chromo inh: 33%; Six1-Eya2 blk: 2; BAZ2B inh: -11%; G9a inh: -4%[59 µM]; JMJD2A Tudor inh: -15%; CtBP-E1A blk: 7

How did COc1ccc(C(C)=O)cc1CN1C(=O)C(C)ON=C1c1cccc(C(F)(F)F)c1 (centres undefined) do in these assays?
Six1-Eya2 blk: -1; CtBP-E1A blk: 1

Results for Cc1ccc(-c2ccc(/C=C3\SC(N4CCOCC4)=NC3=O)o2)cc1 ?
HP1b chromo inh: -29%; Six1-Eya2 blk: -23; G9a inh: 32µM*; JMJD2A Tudor inh: -16%[11.4 µM]

How did CCOC(=O)c1cc2c(C)n(-c3ccc(C)cc3)c(C)c2ccc1=O do in these assays?
HP1b chromo inh: inconclusive; Six1-Eya2 blk: -17; BAZ2B inh: 45µM*; JMJD2A Tudor inh: inconclusive; CtBP-E1A blk: -16

How did CCC(c1nnnn1C1CCCC1)N1CCN(c2ccccc2F)CC1 (centres undefined) do in these assays?
HP1b chromo inh: 42%; Six1-Eya2 blk: -4; BAZ2B inh: -29%; G9a inh: -36%[12.7 µM]; JMJD2A Tudor inh: -5%; CtBP-E1A blk: 4

Results for COc1ccc(C(c2nnnn2Cc2ccccc2)N2CCN(c3nc4ccccc4s3)CC2)cc1OC (centres undefined) ?
HP1b chromo inh: 3%; Six1-Eya2 blk: -9; BAZ2B inh: -12%; G9a inh: 20µM*; JMJD2A Tudor inh: 79µM*; CtBP-E1A blk: -12
